Hits are enriched below; roughly 2.2% of the tested compounds scored in any of these assays.
FUS suppressor: FUS proteinopathy suppression in yeast | S. cerevisiae FUS-expressing, growth rescue, OD600, 24 h | Potency, µM (top dose mostly 76.6 µM), actives largely listed as activators | 390,000 tested, 0.24% active | AID 1347120;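 further: plate controls were DMSO vehicle for no effect and reference control for full effect; nearly all actives have a fitted effect of over 55% in size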
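Restored growth of FUS-toxic S. cerevisiae, read as 600 nm absorbance after 24 h at 30C in galactose medium (starting OD 0.005). Controls CP55940 and DMSO.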
Mito fusion act: mitochondrial division inhibition or fusion activation; AID 485298; 320,000 tested, 0.23% active; S. cerevisiae fusion-defective mutant growth rescue, CellTiterGlo 48 h; Potency, µM (series often up to 46.1 µM), inactives show at the highest dose growth rescue (activation), usual class: activators; further: % of control where 0% means no effect; nearly all actives have a fitted effect of over 45% in size
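Temperature-sensitive fusion-defective S. cerevisiae (e.g. fzo1-1, mgm1-5) were grown with compound in YPEG medium (3% ethanol, 3% glycerol) for 48 hours at 37C. Growth rescue was measured as viability by CellTiterGlo luminescence after 10 minutes at ambient.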
Abeta yeast res: A-beta toxicity reversal in yeast; AID 1347071; Potency, µM (top dose mostly 46.1 µM), most hits filed as activators; 410,000 tested, 0.063% active; yeast expressing A-beta42, growth rescue, OD600, 48 h; response scale: 0% DMSO, 100% iron-clioquinol control; further: nearly all actives have a fitted effect of over 55% in size
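Yeast growth medium received pinned compounds, then yeast cells expressing toxic A-beta were added; plates incubated at 30 C for 48 hr. Growth read as absorbance at 600 nm, normalized to DMSO and equimolar FeCl3 plus clioquinol controls.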
aSyn rescue: rescues yeast growth from alpha-synuclein toxicity; Yeast expressing alpha-synuclein, growth rescue, BacTiter-Glo, 24 h; 370,000 tested, 0.14% active; Potency, µM (series often up to 46.1 µM), for inactives: at the top dose growth rescue (activation), usual class: activators; further: % of control where 0% means no effect; nearly all actives have a fitted effect of over 65% in size
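Readout is rescue of growth in alpha-synuclein-expressing yeast, so inhibitors of toxicity appear as activators. Growth after 24 hr at 30 deg C in galactose medium is quantified by luminescence.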
TDP-43 yeast inh: rescues yeast growth from TDP-43 toxicity; TDP-43 expressing yeast growth rescue, BacTiter-Glo, 24 h; Potency, µM (titrated, usually from 46.1 µM), for inactives: at the top dose growth rescue (activation), usual class: activators; 410,000 tested, 1.8% active; further: % of control where 0% means no effect; nearly all actives have a fitted effect of over 50% in size
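Readout is BacTiter-Glo luminescence of cell growth, so inhibitors register as activators. TDP-43-expressing yeast at OD600=0.02 in galactose medium, after raffinose pregrowth to mid-log, were incubated with compound for 24 hr at 30 deg C.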
The depositor's hits bear a star; i = inactive; ? = inconclusive; / = no result given; [ ] = remark or other dose. The call rests on the fitted dose curve; in most records, active means well fitted curve in the direction sought with a large enough effect; inconclusive means small, poorly fitted or top-dose-only effect, or another doubt; inactive means no such curve, though single readings can be large; an effect the other way counts as inactive or inconclusive. Potency means the concentration at half of the fitted maximal effect.

SMILES	FUS suppressor	Mito fusion act	Abeta yeast res	aSyn rescue	TDP-43 yeast inh
CC(C)=CCC/C(C)=C/CNCC(=O)N1c2ccccc2[C@]2(c3ccccc3)C[C@@H]3C(=O)N(C/C=C(\C)CCC=C(C)C)CC(=O)N3[C@H]12	13µM*	/	/	/	/
COc1ccc(-c2nc3c(C)cc(Br)cn3c2Cc2ccccc2)cc1OC	i	/	i	24%	0%
N#Cc1cccnc1N1CCN(C(=O)c2ccc3c(c2)S(=O)(=O)c2ccccc2C3=O)CC1	i	/	i	0%	-18%
C=CCNC1CCC12CCC(c1ccccc1)CC2 (stereo not given)	i	/	/	/	/
COC(=O)C(C)Oc1ccc(-c2nccc(-c3cccs3)n2)cc1 (stereo not given)	i	-7%	i[9.22 µM]	-10%	-9%
COc1ccccc1N1CCN(C(=O)NCc2ccc(Cl)cc2)CC1	i	-2%	i	11%	14%
Clc1cccc(-c2cc3nc4c(c(NCc5ccco5)n3n2)CCCC4)c1	i	-17%	i	-47%	?
CC(C)C[C@H](NC(=O)c1nc[nH]c1C(=O)NC1CCN(C(=O)OC(C)(C)C)CC1)C(=O)OCc1ccccc1	?	14%	i	0%	8%
O=C(Nc1ccccc1)N1CCN(c2nc(-c3ccccc3)ns2)CC1	i	8%	i	-3%	11µM*
C[C@H](CO)N1C[C@H](C)[C@@H](CN(C)C(=O)Nc2ccccc2)Oc2ccc(NC(=O)Cn3cnnn3)cc2C1=O	i	/	i	-2%	6%
CN(C)c1nc(-c2ccccc2)ncc1S(=O)(=O)c1ccccc1	i	2%	i	10%	16µM*
N#CCSc1nc2c(cc1C#N)CCCCCC2	i	12%	i	14%	16µM*
CCCCCCC(=O)OCC(=O)c1ccc2c(c1)NC(=O)CO2	i	0%	i	8%	16µM*
Cc1ccc(F)cc1NS(=O)(=O)c1ccc(Cl)s1	i	11%	i	13%[1.84 µM]	35µM*
Cc1ccc(OCC(=O)NCC2(N(C)C)CCCCC2)cc1C	i	/	i	/	16%
CCS(=O)(=O)c1ncc(Cl)c(C(=O)N2CCN(c3ccc(OC)cc3)CC2)n1	i	/	i	/	13µM*
Cc1ccc(C(=O)NNC(=O)C2CC2)cc1Br	i	0%	i	-1%	8%
Cc1ccc(SCC(=O)c2cc(C)c(O)c(C)c2)cc1	i	16%	i	-1%	18µM*
O=C(NNc1nc2cc3c(cc2s1)OCO3)c1ccccc1	i	-8%	i	0%	4%
CC(Oc1cccc(Br)c1)C(=O)NNC(=O)c1ccccn1 (stereo not given)	i	/	?	?	25µM*
CCc1ccc(OC(=O)CN2C(=O)c3ccccc3C2=O)cc1	i	-8%	i	12%	16µM*
O=C(COc1cccc2ccccc12)N1CCN(c2ccccc2)CC1	i	29%	i	?	19%
C=CCC1(CC=C)CCCN1C(=O)c1cc(COc2ccc(C)nc2)on1	i	33%	/	5%	23%
Cc1cccc(N(CC(=O)NCCSCc2ccc(Cl)cc2)S(C)(=O)=O)c1C	i	/	?	/	16µM*
O=C(NCc1ccc2c(c1)CCN2C(=O)c1ccc(F)cc1)c1cc2ccccc2[nH]1	i	/	i	/	32µM*
SMILES	FUS suppressor	Mito fusion act	Abeta yeast res	aSyn rescue	TDP-43 yeast inh
CC(NC(=O)COc1ccccc1Cl)c1ccccc1 (stereo not given)	i	13%	i	2%	22%
COc1ccc(NC(=O)CNc2ccc(OC)c(S(=O)(=O)N3CCOCC3)c2)cc1	i	/	i	-1%	0%
COc1cc(/C=C/c2cncc(/C=C/c3cc(OC)c(OC)c(OC)c3)c2)cc(OC)c1OC	/	/	/	0%	/
NC(=O)CNC(=O)C1CCCc2c1[nH]c1ccc(Cl)cc21 (stereo not given)	i	-1%	i	0%	-4%
Cc1ccc(Cl)cc1N1CCN(C(=O)c2ccc(CS(=O)Cc3ccc(Cl)cc3)o2)CC1 (stereo not given)	?	-23%	i	?	20µM*
COc1cccc(C(O)c2nc(-c3ccc(Cl)cc3)cs2)c1 (stereo not given)	i	/	?	10%	13µM*
Cc1ccc(-n2c(C)cc(C(=O)CN3CCOCC3)c2C)cc1C	i	1%	i	-6%	-11%
COc1ccc(-c2cc(C(=O)NC(C)c3ccccc3)c3cc(C(C)C)ccc3n2)cc1 (stereo not given)	i	/	i	/	13%
O=[N+]([O-])c1ccc2c(c1)C=C/C2=C\c1ccccc1	/	/	/	3%	/
CN(Cc1nc(-c2ccc(Cl)cc2)no1)S(=O)(=O)c1ccccc1	i	/	i	/	35µM*
COc1ccc([C@H]2CC(=O)C=C(c3cccc(F)c3OC)C2)cc1	i	14%	i	13%	22µM*
Cc1ccc(S(=O)(=O)Nc2ccc(C(=O)N3CCN(c4ccccc4O)CC3)cc2)cc1[N+](=O)[O-]	13µM*	?	i	0%	-10%
CCOC(=O)[C@]12CCCC3=C1N(CCC3)C(=O)[C@@H](CC(=O)NCCCCc1ccccc1)C2	i	/	/	/	/
COc1ccc2nc(N(Cc3cccnc3)C(=O)C3CCCCC3)sc2c1	i	/	i	/	6.3µM*
COc1ccc2c(c1)C[C@@H]1CC(C)(C)CN1S2(=O)=O	i	/	/	/	/
O=C(COC(=O)c1ccc2ncsc2c1)NCc1ccccc1Cl	i	/	i	23%	20µM*
COc1ccc(Nc2nc(N)nc(CSC(=S)N3CCCCC3)n2)cc1	i	-3%	i	2%	20%
COc1ccc(NC(=O)c2cc(-c3cc(F)ccc3OC)n[nH]2)c(OC)c1	i	/	i	-17%	20µM*
CC1(C(=O)Nc2cccc3c2CCCC3)CCN1C(=O)c1cccc(F)c1 (stereo not given)	i	/	i	9%	28µM*
CC(=NO)c1ccc2c(c1)C(=NO)c1ccccc1-2	/	/	i	9%	13µM*
CCNC(=O)C1(C)CCN(C(=O)c2ccc(N(C)C)cc2)C1 (stereo not given)	i	/	i	-1%	0%
Cn1c(=O)c(S(=O)(=O)C(C)(C)C)c(O)c2ccccc21	/	2%	i	16%	2.8µM*
Cc1nc(C)c(-c2csc(Nc3ccccn3)n2)s1	i	-5%	?	-21%	35µM*
CCc1ccc(NC(=O)CCCc2nnc3n(C(C)CC)c(=O)c4sccc4n23)cc1 (stereo not given)	i	/	i	/	9%
C/C=C/C(=O)N1CCC(C(=O)NC2CCCc3ccccc32)CC1 (stereo not given)	i	/	/	/	/
COC(=O)[C@@]12CCCN1[C@H](c1ccc(-c3ccc4c(c3)OCO4)cc1)[C@H]1C(=O)N(C)C(=O)[C@H]12	i	/	i	1%	-15%
Cc1ccc(NC(=O)CCN2C(=O)c3ccccc3Sc3ncccc32)c(Cl)c1	i	/	i	/	2%
COc1ccc(Br)c(C(=O)OCC(=O)NC2CCCCCCC2)c1	i	/	i	27%	?
